# Assay results from PubChem BioAssay AID624483 (NMMLSC, 2012).
# Out of some 360,000 compounds screened, about 11,000 (3.1%) were called active. About 2% were inconclusive and are not listed. Rule as the data show it: active = fluorescence intensity above about 16000; inconclusive = no clear call, values can overlap the other calls; inactive = below that. The sample as a whole holds a higher share of actives than the screen did.
# Assay: counter-screen for toxin protease inhibitors: compound fluorescence, primary screen, artefact control for toxin protease inhibitor project, biochemical, multiplex microsphere, HTS (AID 624483)
# Conditions: compound autofluorescence counterscreen, microsphere flow cytometry; stronger effect = higher value
row,Structure (SMILES),fluorescence intensity
1,CC[C@@H]1CC2=C(C(=O)OC(C)(C)O2)[C@@H](CC)O1,5670 (inactive)
2,CC(C)(C)OC(=O)N[C@H](C(=O)OC(C)(C)C)c1ccc(Br)cc1,3740 (inactive)
3,CN(C)c1ccc(C(CC(=O)O)C(=O)O)cc1 (stereo unspecified),1950 (inactive)
4,O=C(O)c1ccc(N/N=C/c2cn(-c3ccccc3)nc2-c2cccs2)cc1,3970 (inactive)
5,OC(c1nc2ccc(F)cc2[nH]1)C(O)c1nc2ccc(F)cc2[nH]1 (stereo unspecified),3790 (inactive)
6,COc1ccc(-c2nc(SCC(=O)N3CCCC3)n[nH]2)cc1,5340 (inactive)
7,c1ccc2cc3[nH]c(CN4CCCCC4)nc3cc2c1,5430 (inactive)
8,O=C(CCl)Nc1ccc(Sc2ccc(NC(=O)CCl)cc2)cc1,4330 (inactive)
9,COC(=O)C1C(=O)NCC1c1ccc(OC)cc1 (stereo unspecified),17100 (active)
10,O=C(Nc1ccccc1N1CCN(C(=O)c2ccccc2)CC1)c1ccc2c(c1)OCO2,23400 (active)
11,Cc1ccccc1-c1csc(C(O)c2cccc(Cl)c2)n1 (stereo unspecified),3550 (inactive)
12,COc1ccc(C2=NO[C@@H]3C(=O)N(Cc4ccccc4)C(=O)[C@H]23)cc1OC,8330 (inactive)
13,Cc1ccsc1-c1cc(C(=O)O)c2c(ccc3ccccc32)n1,3620 (inactive)
14,OCCN1CCN(c2ncnc3c2ncn3[C@H]2CN(Cc3ccco3)C[C@@H](CO)O2)CC1,2940 (inactive)
15,CC12CN3CC(C)(CN(C1)C3c1cccs1)C2 (stereo unspecified),8490 (inactive)
16,Cc1ccc(S(=O)(=O)NCC(=O)N(CC(=O)NC2CCCCC2)Cc2ccco2)cc1,3490 (inactive)
17,CCCOn1c(-n2nc(C)cc2C)nc2ccccc2c1=O,23500 (active)
18,Oc1cc2c(cc1CN1CCN(c3ccccc3)CC1)OCO2,5830 (inactive)
19,CCN(CC)c1nc(-c2ccccc2)cc(C(F)(F)F)c1C#N,2560 (inactive)
20,CC(C)CCN1NC2(CCC(C)CC2)NC1=S (stereo unspecified),3830 (inactive)
21,O=C(Nc1cccc(-c2nnc(-c3ccccc3)o2)c1)C1CCCO1 (stereo unspecified),8340 (inactive)
22,CC1(C)OC(=O)C2=C(C[C@@H](C3CC3)O[C@H]2c2ccc(Cl)cc2)O1,5960 (inactive)
23,Cc1nn(Cc2ccc(C(=O)N3N=C(C(F)F)CC3(O)C(F)F)cc2)c(C)c1[N+](=O)[O-] (stereo unspecified),20600 (active)

row,Structure (SMILES),fluorescence intensity
1,COc1ccc(-n2c(SCC(=O)Nc3ccc4c(c3)OCO4)nnc2C(C)N2CCCCC2)cc1 (stereo unspecified),6740 (inactive)
2,O=C1CCCN1CCCNc1ncnc2c1[nH]c1ccccc12,23000 (active)
3,COc1ccc(C(=O)NC(=S)N2CCCCC2c2cccnc2)cc1OC (stereo unspecified),4080 (inactive)
4,COc1ccc(C2=Nc3ccccc3NC(=O)C2N(C(=O)c2cc3ccccc3[nH]2)c2ccccc2)cc1 (stereo unspecified),6050 (inactive)
5,CCn1c(CSCc2c(Cl)cccc2Cl)n[nH]c1=S,5080 (inactive)
6,COC(=O)c1sc2ncccc2c1OCc1ccc(Cl)cc1Cl,23500 (active)
7,CCC1=[N+]([O-])C(C)(/C(C)=N\O)N(O)C1(C)C (stereo unspecified),9530 (inactive)
8,NNC(=O)c1ccc(COCC(F)(F)C(F)F)cc1,4020 (inactive)
9,CCNC(=O)C1CCCN(C(=O)c2ccc(OC)cc2OC)CC1 (stereo unspecified),2850 (inactive)
10,CC(C)C(C)NC(=O)COc1ncnc2ccccc12 (stereo unspecified),2080 (inactive)
11,O=C1CCC(=O)N1CCC(=O)N(C(=O)NC1CCCCC1)C1CCCCC1,3950 (inactive)
12,C=CCc1ccc(OCCOc2cccc(/C=N/n3cnnc3)c2)c(OC)c1,2600 (inactive)
13,Cc1cc2nc(-c3ccc(Cl)cc3)c(Cc3cccc(F)c3)n2c(C)c1Br,6020 (inactive)
14,O=c1oc2ccccc2c(CNc2ccccc2)c1[N+](=O)[O-],3710 (inactive)
15,O=C(Nc1ccc(Cl)c(C(F)(F)F)c1)C1Cc2c(-c3ccccc3Oc3ccccc3)ccnc2O1 (stereo unspecified),3930 (inactive)
16,O=C(CC1CCCCC1)NCc1ccccc1,3670 (inactive)
17,O=C(NC(c1ccc(Cl)cc1)c1cnccn1)C1CCN(Cc2ccc(Cl)cc2)CC1 (stereo unspecified),4620 (inactive)
18,Cc1cccc(-c2cnc(C(O)c3cc(C)cc(C)c3)[nH]2)c1 (stereo unspecified),3860 (inactive)
19,Cc1ccc(CN2C(=O)N/C(=C/c3cc(C)n(-c4ccccn4)c3C)C2=O)cc1,9250 (inactive)
20,CC(=O)c1c(O)n(C2CCCCCC2)c(=O)[nH]c1=O,2970 (inactive)
21,Cc1ccc(C)c(C(O)c2ncc(-c3cccc4ccccc34)[nH]2)c1 (stereo unspecified),3640 (inactive)
22,COc1cccc(NC(=O)CCc2nnc3ccc(N4CCC(C)CC4)nn23)c1,5600 (inactive)
23,O=C(CN1CCSCC1)N/N=C/c1ccc(F)cc1,19800 (active)

row,Structure (SMILES),fluorescence intensity
1,N#C/C(=C/c1cccc([N+](=O)[O-])c1)c1nnc2n1CCCCC2,1990 (inactive)
2,C[C@H]1COc2cc(N3CCSCC3)ccc2S(=O)(=O)N1,5560 (inactive)
3,CCOC(=O)CNC(=O)CN1C(=O)CCSc2ccccc21,20800 (active)
4,COc1ccc(C(O)c2nc(-c3ccc4c(c3)OCO4)cs2)cc1 (stereo unspecified),2970 (inactive)
5,CCCCC(=O)N(C)c1c(CC)nc2c(OCc3ccc(S(C)(=O)=O)cc3)cccn12,4320 (inactive)
6,Brc1cc(Br)c(Oc2cc(Br)c(Br)cc2Br)cc1Br,5260 (inactive)
7,Cc1ccc(S(=O)(=O)C(C#N)c2nc3ccccc3nc2N2CCCC2)cc1C (stereo unspecified),19400 (active)
8,Cc1ccc(S(=O)(=O)c2ccc(Cl)cc2)cc1S(=O)(=O)NC(C(=O)O)C(C)C (stereo unspecified),1970 (inactive)
9,COc1ccc(C(=O)CCC(=O)Nc2cccnc2)c(OC)c1,5960 (inactive)
10,Cc1sc2ccccc2c1CNC[C@H]1O[C@@H](n2ccc(=O)[nH]c2=O)[C@H](O)[C@@H]1O,6010 (inactive)
11,Cc1ccc(CC2(C)C(=O)Nc3ccc(OC(F)(F)F)cc32)cc1 (stereo unspecified),3690 (inactive)
12,Cn1c(=O)[nH]c(=O)c2c1nc(NCCCn1ccnc1)n2Cc1cccc(Br)c1,4650 (inactive)
13,Cc1nccn1-c1ccc(NC(=O)[C@H]2O[C@@H](n3ccc(=O)[nH]c3=O)[C@H](O)[C@@H]2O)cc1,5140 (inactive)
14,CCOC(=O)c1cc2cc(C)ccc2[nH]1,4370 (inactive)
15,OC[C@@H]1CN(Cc2ccc(Cl)cc2)C[C@H](n2cnc3c(NCc4ccncc4)ncnc32)O1,3720 (inactive)
16,COc1ccc(O)c(/C=N/N=C/c2cccc([N+](=O)[O-])c2)c1,3450 (inactive)
17,CCOC(=O)c1c(-n2cnnn2)sc(C)c1C,20300 (active)
18,CCOC(=O)N1CCC(O)(c2cc(C)c(C)cc2C)CC1,23000 (active)
19,CN(C)CCNC(=O)c1cccc(-c2cnc3c(NC=O)cc(-c4cccc(C(F)(F)F)c4)cn23)c1,3700 (inactive)
20,CCc1nc2c(OCc3ccccc3)cccn2c1N(C)C(=O)c1ccco1,2960 (inactive)
21,COc1ccc(N2CC(C)Cn3c2nc2c3c(=O)n(Cc3ccccc3F)c(=O)n2C)c(OC)c1 (stereo unspecified),5760 (inactive)
22,Cc1ccc(C(=O)Nc2nnc(-c3ccncc3)s2)o1,20300 (active)
23,O=C(NC1CCCCC1)C1CC(=O)N(CCc2ccccc2)C1 (stereo unspecified),21500 (active)

row,Structure (SMILES),fluorescence intensity
1,COc1ccc(C(C)(NC(C)=O)c2nc(-c3ccc(S(C)(=O)=O)cc3)cs2)cc1 (stereo unspecified),2940 (inactive)
2,CC1(C(=O)NS(=O)(=O)C2CC2)CCCN(C(=O)CSc2ccccc2)C1 (stereo unspecified),3670 (inactive)
3,Cc1ccccc1-c1ccc(Nc2ccc(C(=O)N3CCOCC3)cc2)nn1,16400 (active)
4,CC1=CC(=NNS(=O)(=O)c2ccc([N+](=O)[O-])cc2)CC(C)(C)C1,3700 (inactive)
5,CC(C)COc1ccc(C(=O)NNC(=O)CCC(=O)c2cccs2)cc1,4110 (inactive)
6,CCCNC(=O)C1(C)CCCN(Cc2cccc(C(F)(F)F)c2)C1 (stereo unspecified),3060 (inactive)
7,CC(Oc1ccc(F)cc1F)C(=O)/C=C/N(C)C (stereo unspecified),24200 (active)
8,CC1OC2C(OC1C)N(S(C)(=O)=O)CCN2S(C)(=O)=O (stereo unspecified),15900 (inactive)
9,C/C(=N/OC(=O)c1c(-c2c(F)cccc2Cl)noc1C)c1cnccn1,3970 (inactive)
10,COc1ccccc1Nc1ncc(C(C)=O)c(C)n1,2840 (inactive)
11,CCN(CC)C(=O)c1ccc(NC(=O)c2cc(-n3cnnc3)ccc2Cl)cc1,23800 (active)
12,O=C(Nc1nnc(Cc2ccc(Cl)cc2)s1)c1ccncc1,5560 (inactive)
13,O=C(O)C(=Cc1ccccc1[N+](=O)[O-])c1ccccc1,3020 (inactive)
14,CN(C(=O)c1cccc(NC(=O)C2CCN(C(=O)OC(C)(C)C)CC2)c1)C1CCC1,4250 (inactive)
15,CCCCn1nnnc1C(c1cccc(OC)c1OC)N1CCN(C/C=C/c2ccccc2)CC1 (stereo unspecified),5960 (inactive)
16,COc1ccc(CNC(=O)c2ccc(-c3cccnc3)c3ccoc23)cc1OC,3080 (inactive)
17,CCOC(=O)[C@]12CCCC=C1N(Cc1ccc3c(c1)OCO3)C(=O)[C@H](CC(=O)NCc1cccs1)C2,4370 (inactive)
18,CCOC(=O)C1=CC[C@@H](c2ccccc2)N(S(=O)(=O)c2ccc(C)cc2)[C@H]1c1ccc(CC)cc1,5350 (inactive)
19,Cc1nnc(SCC(=O)Nc2ccc(S(=O)(=O)Nc3ccc(Cl)nn3)cc2)s1,5340 (inactive)
20,CCOC(=O)C1C(=O)NC(N2CCN(c3ccccc3)CC2)=NC1c1ccco1 (stereo unspecified),23400 (active)
21,CCOC(=O)c1c(CN2CCOCC2)n(-c2ccccc2)c2ccc(O)cc12,16500 (active)
22,CC(=O)C1=CCC(c2ccccc2)N(S(=O)(=O)c2ccc(C)cc2)C1 (stereo unspecified),4360 (inactive)
